In ChEMBL document CHEMBL1157539, “Thousands of chemical starting points for antimalarial lead identification” (Nature, 2010) one finds Inhibition data, which are given here for 30 compounds.

Format in all cases: functional
In test [1] the test system is Plasmodium falciparum. Description: GSK_TCMDC: Inhibition of Plasmodium falciparum 3D7 in whole red blood cells, using parasite LDH activity as an index of growth. Test compounds present at 2uM.
Test [2] deals with Plasmodium falciparum. Description: GSK_TCMDC: Inhibition of Plasmodium falciparum Dd2 in whole red blood cells, using parasite LDH activity as an index of growth. Test compounds present at 2uM.
In another test the test system is HepG2. The test is described as follows: GSK_TCMDC: Percent inhibition of human HepG2 cell line. Test compounds present at 10uM.

In the case of `CC1(C)N=C(N)N=C(N)N1c1ccc(Cl)c(Cl)c1.Cl`, the values for the Inhibition in the test on Plasmodium falciparum [1], in the test with Plasmodium falciparum [2] and in the test with HepG2 were 95%, 56% and 67%, respectively.

`CC(=O)Nc1ccc(C(=O)Nc2cccc(-c3ccc(-c4nc5cc(C(F)(F)F)ccc5[nH]4)cc3)c2)cn1`: the Inhibition is on record as 100% in the test with Plasmodium falciparum [1], 100% with Plasmodium falciparum [2] and 46% in the test with HepG2.

Turning to `COc1cccc(C(=O)NCCOc2ccccc2)c1Oc1ccccc1`, the Inhibition in the test with Plasmodium falciparum [1] was 98%; in the test on Plasmodium falciparum [2] it was 98%; in the test with HepG2, 14%.

Consider `Fc1ccc(NC(S)=NN=Cc2ccccn2)cc1`, for which the Inhibition in the test on Plasmodium falciparum [1] amounted to 95%; in the test with Plasmodium falciparum [2], 67%; with HepG2, 56%.

For `COc1ccc2[nH]c(/C=C/c3cccc4ccc(C)nc34)nc2c1`, the Inhibition in the test with Plasmodium falciparum [1] was 98%; with Plasmodium falciparum [2], 77%; in the test on HepG2 it was 25%.

For the compound `O=C(/C=C/c1ccc(Cl)c(Cl)c1)NCCCCCN1CCCN(C(=O)Nc2cccc(Cl)c2)CC1`, the Inhibition in the test on Plasmodium falciparum [1] worked out at 100%; in the test with Plasmodium falciparum [2] it was 2%; in the test with HepG2, 11%.

Consider `COc1ccc(-c2ccc(NC(=O)c3ccc(C#N)cc3)cc2)cc1CN1CCCN(C)CC1.O=C(O)C(F)(F)F`, for which the Inhibition in the test on Plasmodium falciparum [1] is reported as 99%; in the test with Plasmodium falciparum [2] it was 75%; with HepG2 it was 27%.

Turning to `COc1ccc(S(=O)(=O)NC2CCN(c3cc(C)nc(Nc4cccc(C#N)c4)n3)CC2)cc1.O=C(O)C(F)(F)F`, the Inhibition in the test on Plasmodium falciparum [1] is given as 88%; with Plasmodium falciparum [2], 55%; in the test on HepG2, 9%.

Consider `COc1ccccc1N1CCN(CCCCN(C(=O)Nc2cccc(Cl)c2)C(=O)Nc2cccc(Cl)c2)CC1.Cl`, for which the Inhibition with Plasmodium falciparum [1] is reported as 100%; in the test with Plasmodium falciparum [2], 65%; in the test on HepG2 it was 4%.

Turning to `C=CC(C)C1OC(=O)c2cc(OC)cc(OC)c21` (centres undefined), the Inhibition with Plasmodium falciparum [1] and in the test with HepG2 was 100% in each case.

`Cc1ccc2c(Cc3cnc(N)nc3N)cc(C)c(N)c2n1.Cl`: the Inhibition in the test on Plasmodium falciparum [1] stood at 91%; with Plasmodium falciparum [2] it was 92%; in the test with HepG2, 0%.

Take `CCNc1cc(C(=O)N[C@@H](Cc2ccc(F)c(F)c2)[C@H](O)CNCc2cccc(OC)c2)cc(N2CCCCS2(=O)=O)c1.Cl`: the Inhibition with Plasmodium falciparum [1] is 99%; with Plasmodium falciparum [2], 85%; with HepG2, 4%.

Consider `COc1cc(OC)c(NC(=O)C2c3ccccc3C(=O)N(CC(C)C)C2c2cccs2)cc1Cl` (centres undefined), for which the Inhibition in the test on Plasmodium falciparum [1] was determined as 100%; with Plasmodium falciparum [2], 100%; with HepG2, 9%.

On to `COc1cccc(-c2cc(C(F)(F)F)n3ncc(C(=O)Nc4cc(C)ccc4O)c3n2)c1`, for which the results for the Inhibition in the test on Plasmodium falciparum [1], in the test on Plasmodium falciparum [2] and in the test on HepG2 were 98%, 99% and 0%, respectively.

Turning to `Cc1cc(=NN=CC=Cc2ccccc2)c2cc(F)ccc2[nH]1`, the Inhibition with Plasmodium falciparum [1] worked out at 100%; with Plasmodium falciparum [2], 36%; in the test with HepG2 it was 8%.

Take `Cc1cc2ccc(-c3cccc(CN)c3)cc2nc1N.Cl`: the Inhibition in the test with Plasmodium falciparum [1] is reported as 100%; with Plasmodium falciparum [2] it was 1%; in the test on HepG2 it was 0%.

For the compound `O=C(Nc1ccc(Cn2nc(Cl)c(N3CCCNCC3)cc2=O)cc1)Nc1ccc(-c2ccccc2)cc1.O=C(O)C(F)(F)F`, the figures for the Inhibition in the test with Plasmodium falciparum [1], with Plasmodium falciparum [2] and in the test on HepG2 were 87%, 36% and 89%, respectively.

On to `CC(=O)c1cc(N2CCCC2)ccc1N`, for which the Inhibition in the test with Plasmodium falciparum [1] is listed as 97%; in the test with Plasmodium falciparum [2], 97%; with HepG2 it was 1%.

On to `O=C(Cc1ccsc1)NCC(c1ccccc1Cl)c1c[nH]c2ccccc12` (centres undefined), for which the Inhibition in the test with Plasmodium falciparum [1] was found to be 86%; with Plasmodium falciparum [2], 71%; in the test on HepG2 it was 0%.

As to `CCCCCOc1c(CCC)cc(Cc2cnc(N)nc2N)cc1CCC`, the Inhibition in the test with Plasmodium falciparum [1] is 94%; in the test with Plasmodium falciparum [2], 0%; in the test on HepG2 it was 58%.

On to `Cc1cc(C(=O)OCC(=O)Nc2c(C)n(C)n(-c3ccccc3)c2=O)c(C)n1-c1ccc(F)cc1`, for which the Inhibition with Plasmodium falciparum [1] is on record as 100%; in the test on Plasmodium falciparum [2], 99%; with HepG2, 0%.

Take `O=C(O)C(F)(F)F.O=S(=O)(NCCN1CCCC1)c1cccc(-c2ccccc2CNC2Cc3ccccc3C2)c1`: the figures for the Inhibition in the test on Plasmodium falciparum [1], in the test on Plasmodium falciparum [2] and in the test on HepG2 were 99%, 76% and 35%, respectively.

For `CCN(CC)CCn1c2ccccc2c2ccc(C(=O)Nc3ccc4sc(C)nc4c3)cc21.Cl`, the Inhibition in the test with Plasmodium falciparum [1] was determined as 84%; with Plasmodium falciparum [2], 26%; in the test with HepG2, 97%.

In the case of `COc1c(C2CCN(CCCCNC(=O)c3ccc(-c4ccc(Cl)cc4)cn3)CC2)ccc2c1CCCC2`, the Inhibition with Plasmodium falciparum [1] is listed as 93%; in the test with Plasmodium falciparum [2], 14%; with HepG2, 100%.

In the case of `Cc1ccc(Nc2nc(NN=Cc3ccc(-c4ccc([N+](=O)[O-])cc4)o3)nc(N3CCOCC3)n2)cc1Cl`, the Inhibition in the test with Plasmodium falciparum [1] stood at 95%; in the test with Plasmodium falciparum [2], 47%; with HepG2, 12%.

For the compound `COc1ccc2c(Nc3ccc(N4CCN(C)CC4)cc3)cc(C)nc2c1`, the Inhibition in the test with Plasmodium falciparum [1] is listed as 100%; with Plasmodium falciparum [2], 9%; in the test on HepG2, 23%.

For `O=C(NCCCNc1ccnc2cc(Cl)ccc12)c1ccccc1F`, the values for the Inhibition in the test on Plasmodium falciparum [1], in the test on Plasmodium falciparum [2] and with HepG2 were 100%, 97% and 18%, respectively.

Regarding `Cc1ccc(NC(=O)Nc2ccc(S(=O)(=O)c3ccc(NC(=O)Nc4ccc(C)c(Cl)c4)cc3)cc2)cc1Cl`, the figures for the Inhibition with Plasmodium falciparum [1], with Plasmodium falciparum [2] and with HepG2 were 99%, 42% and 49%, respectively.

For the compound `Cc1cc(NC(=O)Nc2ccc3sccc3c2)c2ccccc2n1`, the Inhibition in the test on Plasmodium falciparum [1] is 99%; in the test on Plasmodium falciparum [2], 57%; in the test on HepG2, 41%.

Consider `COc1ccc(Cl)cc1C(=O)Nc1ccc(-c2nc3ccccc3[nH]2)cc1`, for which the results for the Inhibition with Plasmodium falciparum [1], in the test with Plasmodium falciparum [2] and in the test with HepG2 were 92%, 39% and 42%, respectively.

Broadly, the Inhibition is the relative decrease from the control value, in per cent. Read a low Inhibition as a response near the control.
